Several values for one entry are separate records, joined by “and”; a condition that tells them apart may be missing. Identical values can stand only once. Inconclusive results are not listed. More than one record can exist for a structure, and the calls need not agree. Activity calls are given as the source filed them. Unless noted, the call rests on the fitted dose curve; in most records, active means well fitted curve in the direction sought with a large enough effect in the repeat runs; inconclusive means weak or mixed curves; inactive means no such curve, though single readings can be large; an effect the other way counts as inactive or inconclusive.
Tests used:
[1] = qHTS assay to identify small molecule agonists of H2AX - cell viability counter screen (AID 1224847; calls by dose curve;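 further: wild-type CHO-K1 cells; top concentration of the series differs between compounds; nearly all actives have a fitted effect of over 30% in size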)
Summary of the method: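 After overnight plating of 1000 CHO-K1 cells per well, a 15-concentration compound series was applied for 3 hr at 37C. Luminescence from CellTiter-Glo, read following 30 min at room temperature, reflected cell viability.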

[2] = qHTS RealTime-Glo MT Cell Viability Assay in HepG2 cells - 24 hour (AID 1224867); further: nearly all actives have a fitted effect of over 50% in size
Summary of the method: (§1)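 HepG2 suspension premixed with RealTime-Glo reagents is plated at 600 cells per well and left 5 h at 37 C/5% CO2. Compounds in DMSO then go in, and bioluminescence reflecting viable cell number is recorded over 40 h.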

[3] = qHTS RealTime-Glo MT Cell Viability Assay in HEK293 cells - 32 hour (AID 1224868); further: top concentration of the series differs between compounds; nearly all actives have a fitted effect of over 50% in size
Summary of the method: (§2)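 Reads taken at 0, 8, 16, 24, 32 and 40 h from the same wells. HEK293 cells (600/well) carried RealTime-Glo reagents from seeding, with compound added after a 5 h settle at 37 C.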

[4] = A CellTox Green Cytotoxicity Assay to monitor cytotoxicity in HEK293 cells - 0 hour (AID 1224869); further: nearly all actives have a fitted effect of over 50% in size
Summary of the method: (§3)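 HEK293 cells, 600/well, were preincubated 5 hours and then exposed to compounds at 37 C for up to 40 hours. A cell-impermeant cyanine dye staining dead-cell DNA was read by fluorescence at 0, 8, 16, 24, 32 and 40 h time points.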

[5] = qHTS RealTime-Glo MT Cell Viability Assay in HepG2 cells - 40 hour (AID 1224870); further: nearly all actives have a fitted effect of over 50% in size
Summary of the method: (§4)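 HepG2 cells (600/well) mixed with RealTime-Glo MT reagent, settled 5 h at 37 C/5% CO2 before compound addition. Nonlytic NanoLuc luminescence from viable-cell prosubstrate reduction read repeatedly during 40 h treatment at 37 C.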

[6] = A CellTox Green Cytotoxicity Assay to monitor cytotoxicity in HEK293 cells - 40 hour (AID 1224871); further: nearly all actives have a fitted effect of over 45% in size
Summary of the method: as §3

[7] = qHTS RealTime-Glo MT Cell Viability Assay in HEK293 cells - 16 hour (AID 1224872)
Summary of the method: as §2

[8] = qHTS RealTime-Glo MT Cell Viability Assay in HepG2 cells - 8 hour (AID 1224873); further: nearly all actives have a fitted effect of over 55% in size
Summary of the method: as §4

[9] = A CellTox Green Cytotoxicity Assay to monitor cytotoxicity in HEK293 cells - 24 hour (AID 1224875); further: series mostly up to about 77 µM; nearly all actives have a fitted effect of over 45% in size
Summary of the method: as §3

[10] = A CellTox Green Cytotoxicity Assay to monitor cytotoxicity in HepG2 cells - 16 hour (AID 1224876); further: nearly all actives have a fitted effect of over 45% in size
Summary of the method: (§5)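 HepG2 cells, 600/well, preincubated 5 h with CellTox Green dye, then exposed to Tox21 compounds in DMSO at 37 C for up to 40 h. Dead-cell DNA fluorescence read at the indicated time point.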

[11] = qHTS RealTime-Glo MT Cell Viability Assay in HepG2 cells - 32 hour (AID 1224877); further: nearly all actives have a fitted effect of over 55% in size
Summary of the method: as §1

[12] = A CellTox Green Cytotoxicity Assay to monitor cytotoxicity in HepG2 cells - 24 hour (AID 1224878); further: nearly all actives have a fitted effect of over 45% in size
Summary of the method: as §5

[13] = A CellTox Green Cytotoxicity Assay to monitor cytotoxicity in HepG2 cells - 40 hour (AID 1224879); further: nearly all actives have a fitted effect of over 40% in size; further: potency means the concentration at half of the fitted maximal effect
Summary of the method: as §5

[14] = qHTS RealTime-Glo MT Cell Viability Assay in HEK293 cells - 0 hour (AID 1224880)
Summary of the method: (§6)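 600 cells/well were plated with the nonlytic NanoLuc/prosubstrate reagent, pre-incubated 5 h, then given 23 nL of compound in DMSO. Incubation at 37 C for 40 h, with luminescence from viable-cell-reduced substrate read repeatedly from 0 h.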

[15] = A CellTox Green Cytotoxicity Assay to monitor cytotoxicity in HEK293 cells - 32 hour (AID 1224881); further: nearly all actives have a fitted effect of over 40% in size
Summary of the method: as §3

[16] = A CellTox Green Cytotoxicity Assay to monitor cytotoxicity in HepG2 cells - 0 hour (AID 1224882); further: nearly all actives have a fitted effect of over 35% in size
Summary of the method: as §5

[17] = A CellTox Green Cytotoxicity Assay to monitor cytotoxicity in HepG2 cells - 32 hour (AID 1224883); further: nearly all actives have a fitted effect of over 50% in size
Summary of the method: as §5

[18] = A CellTox Green Cytotoxicity Assay to monitor cytotoxicity in HEK293 cells - 8 hour (AID 1224884); further: nearly all actives have a fitted effect of over 35% in size
Summary of the method: as §3

[19] = qHTS RealTime-Glo MT Cell Viability Assay in HEK293 cells - 40 hour (AID 1224874); settings: RealTime-Glo luminescence; max response: stronger effect = lower value; further: nearly all actives have a fitted effect of over 50% in size
Summary of the method: as §6
On the % scale 0 is the no-effect control and ±100 the full control effect.

CC1CCC2CC1C2(C)C (centres undefined)
inactive: Potency [1] | outcome [2] | Potency [3] | outcome [4] | outcome [5] | Potency [6] | Potency [7] | outcome [8] | Potency [9] | Potency [10] | outcome [11] | Potency [12] | Potency [13] | Potency [14] | Potency [15] | outcome [16] | Potency [17] | outcome [18]

C=CCNC(N)=S
inactive: Potency [1] | outcome [2] | Potency [3] | outcome [4] | outcome [5] | Potency [6] | Potency [7] | outcome [8] | Potency [9] | Potency [10] | outcome [11] | Potency [12] | Potency [13] | Potency [14] | Potency [15] | outcome [16] | Potency [17] | outcome [18]

CCCCOC(=O)COc1ccc(Cl)cc1Cl
inactive: Potency [1] | outcome [2] | Potency [3] | outcome [4] | outcome [5] | Potency [6] | Potency [7] | max response [19] -3.14% and 1.1% | Potency [9] | Potency [10] | outcome [11] | Potency [12] | Potency [13] | Potency [14] | Potency [15] | outcome [16] | Potency [17] | outcome [18]

CN(C)CCC(c1ccccc1)c1ccccn1 (centres undefined)
inactive: Potency [1] | outcome [2] | Potency [3] | outcome [4] | outcome [5] | Potency [6] | Potency [7] | outcome [8] | max response [19] 7.85% and 1.55% | Potency [9] | outcome [11] | Potency [12] | Potency [13] | Potency [14] | outcome [16] | Potency [17] | outcome [18]

O=S(=O)(O)c1ccc2ccccc2c1
inactive: Potency [1] | outcome [2] | Potency [3] | outcome [4] | outcome [5] | Potency [6] | Potency [7] | max response [19] 19.4% and -5.62% | Potency [9] | Potency [10] | outcome [11] | Potency [12] | Potency [13] | Potency [14] | Potency [15] | outcome [16] | Potency [17] | outcome [18]

CCCCCCCCCCCCS
inactive: Potency [1] | outcome [2] | Potency [3] | outcome [4] | outcome [5] | Potency [6] | Potency [7] | outcome [8] | Potency [9] | outcome [11] | Potency [12] | Potency [13] | Potency [14] | Potency [15] | outcome [16] | Potency [17] | outcome [18]

Cc1ccc(N(C)C)cc1
inactive: Potency [1] | outcome [2] | Potency [3] | outcome [4] | outcome [5] | Potency [6] | Potency [7] | outcome [8] | max response [19] 0.353% and -2.55% | Potency [9] | Potency [10] | outcome [11] | Potency [12] | Potency [13] | Potency [14] | outcome [16] | Potency [17] | outcome [18]

CCCCCC1=CCCC1=O
inactive: Potency [1] | outcome [2] | Potency [3] | outcome [4] | outcome [5] | Potency [6] | Potency [7] | max response [19] 5.34% and -3.52% | Potency [9] | Potency [10] | outcome [11] | Potency [12] | Potency [13] | Potency [14] | outcome [16] | Potency [17] | outcome [18]

CC(=O)CC(=O)Nc1ccccc1
inactive: Potency [1] | outcome [2] | Potency [3] | outcome [4] | outcome [5] | Potency [6] | Potency [7] | outcome [8] | max response [19] -1.61% and 1.86% | Potency [9] | outcome [11] | Potency [12] | Potency [13] | Potency [14] | outcome [16] | Potency [17] | outcome [18]

O=C(O)c1ccc(C(=O)O)cc1
inactive: Potency [1] | outcome [2] | Potency [3] | outcome [4] | outcome [5] | Potency [6] | Potency [7] | outcome [8] | Potency [9] | Potency [10] | outcome [11] | Potency [12] | Potency [14] | Potency [15] | outcome [16] | Potency [17] | outcome [18]
inactive and 15.5 µM (active): Potency [13]

C[C@H]1C[C@H]2[C@@H]3CCC4=CC(=O)C=C[C@]4(C)[C@@]3(F)[C@@H](O)C[C@]2(C)[C@@]1(O)C(=O)CO
inactive: Potency [1] | outcome [2] | Potency [3] | outcome [4] | outcome [5] | Potency [6] | Potency [7] | outcome [8] | max response [19] -12.6% and 0.279% | Potency [9] | outcome [11] | Potency [12] | Potency [13] | Potency [14] | Potency [15] | outcome [16] | Potency [17] | outcome [18]

CCN(CC)CCCC(C)Nc1ccnc2cc(Cl)ccc12 (centres undefined)
inactive: activity change, negative = cytotoxicity [1] 0.575% [at 14 µM] and -2.97% [at 31.6 µM] | activity change, negative = cytotoxicity [2] 1.52% [at 6.97 µM] and -6.42% [at 15.8 µM] | activity change, negative = cytotoxic [3] -16.4% [at 6.97 µM] | cytotoxicity [4] 0.802% [at 6.97 µM] and -1.16% [at 15.8 µM] | activity change, negative = cytotoxic [5] -2.02% [at 6.97 µM] and -2.98% [at 15.8 µM] | cytotoxicity increase [6] -14.6% [at 6.97 µM] and 9.06% [at 15.8 µM] | activity change, negative = cytotoxicity [7] -11.3% [at 6.97 µM] | viability change, negative = cytotoxic [8] -1.01% [at 6.97 µM] and -3.34% [at 15.8 µM] | max response [19] -13.9% | cytotoxicity increase [10] -7.78% [at 6.97 µM] and 19.1% [at 15.8 µM] | activity change, negative = cytotoxic [11] 11.1% [at 6.97 µM] and -5.44% [at 15.8 µM] | cytotoxicity [12] -7.44% [at 6.97 µM] | cytotoxicity increase [13] -6.76% [at 6.97 µM] and 37% [at 15.8 µM] | activity change, negative = cytotoxicity [14] -2.92% [at 6.97 µM] and -5.73% [at 15.8 µM] | cytotoxicity increase [15] -12.6% [at 6.97 µM] and 3.44% [at 15.8 µM] | cytotoxicity [16] -5% [at 6.97 µM] and 4.14% [at 15.8 µM] | cytotoxicity increase [17] -6.83% [at 6.97 µM] | cytotoxicity increase [18] -10.7% [at 6.97 µM] and -2.14% [at 15.8 µM]

NNc1nncc2ccccc12
inactive: Potency [1] | outcome [2] | activity change, negative = cytotoxic [3] 3.93% [at 15.8 µM] | outcome [4] | outcome [5] | Potency [6] | activity change, negative = cytotoxicity [7] -0.186% [at 15.8 µM] | outcome [8] | Potency [9] | Potency [10] | outcome [11] | Potency [12] | Potency [13] | Potency [14] | Potency [15] | outcome [16] | Potency [17] | outcome [18]

Cc1occc(=O)c1O
inactive: Potency [1] | outcome [2] | Potency [3] | outcome [4] | outcome [5] | Potency [6] | Potency [7] | outcome [8] | max response [19] -7.52% and -0.505% | Potency [9] | Potency [10] | outcome [11] | Potency [12] | Potency [13] | Potency [14] | Potency [15] | outcome [16] | Potency [17] | outcome [18]
